# Experimental data from PubChem BioAssay AID1445 (SRMLSC, 2008).
# In all, about 220,000 compounds went through this assay and about 910 (0.41%) were called active. Many of the other results were omitted from the sample, so actives are more common in it than they were. Entries with a potency or affinity are not part of this list. A number with no mark means an inactive call.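 The calls were made as follows: active = primary inhibition above the hit cutoff, then over 50% inhibition at one or more dose response concentrations (cut at about 23% in these data, passing the limit was not always enough); inconclusive = conflicting primary data, or primary hits not chosen for dose response; inactive = low primary inhibition, or under 50% at every dose.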
# Target: Aminopeptidase N (Plasmodium falciparum (isolate 3D7)) (UniProt O96935)
# Sequence (O96935 whole entry, looked up): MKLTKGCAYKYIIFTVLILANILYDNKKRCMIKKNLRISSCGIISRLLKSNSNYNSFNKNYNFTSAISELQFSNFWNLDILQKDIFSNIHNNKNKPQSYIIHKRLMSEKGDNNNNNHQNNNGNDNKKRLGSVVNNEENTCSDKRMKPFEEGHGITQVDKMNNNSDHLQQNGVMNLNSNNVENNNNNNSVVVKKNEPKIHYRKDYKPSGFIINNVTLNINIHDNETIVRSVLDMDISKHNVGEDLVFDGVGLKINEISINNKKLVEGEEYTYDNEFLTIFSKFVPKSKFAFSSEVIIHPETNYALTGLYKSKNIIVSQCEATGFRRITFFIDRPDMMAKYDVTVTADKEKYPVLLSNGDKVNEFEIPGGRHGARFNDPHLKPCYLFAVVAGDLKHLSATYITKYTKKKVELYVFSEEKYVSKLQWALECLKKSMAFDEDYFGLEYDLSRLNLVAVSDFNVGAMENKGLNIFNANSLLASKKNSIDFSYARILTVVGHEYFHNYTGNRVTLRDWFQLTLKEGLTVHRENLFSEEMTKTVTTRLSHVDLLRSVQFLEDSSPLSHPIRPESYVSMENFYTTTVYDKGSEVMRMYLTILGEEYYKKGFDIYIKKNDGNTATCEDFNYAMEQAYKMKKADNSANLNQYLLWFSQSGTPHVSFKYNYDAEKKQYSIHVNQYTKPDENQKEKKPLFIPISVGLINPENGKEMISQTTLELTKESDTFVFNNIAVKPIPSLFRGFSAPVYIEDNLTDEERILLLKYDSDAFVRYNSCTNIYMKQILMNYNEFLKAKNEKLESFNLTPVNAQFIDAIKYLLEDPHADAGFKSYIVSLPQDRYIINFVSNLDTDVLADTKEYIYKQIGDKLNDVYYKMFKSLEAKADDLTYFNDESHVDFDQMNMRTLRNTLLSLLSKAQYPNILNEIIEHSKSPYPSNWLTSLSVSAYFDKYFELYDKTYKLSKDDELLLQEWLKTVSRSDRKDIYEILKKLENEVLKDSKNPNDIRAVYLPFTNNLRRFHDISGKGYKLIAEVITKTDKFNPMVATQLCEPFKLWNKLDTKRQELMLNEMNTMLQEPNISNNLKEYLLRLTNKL
# Experiment: P. falciparum M1AAP inhibitors, biochemical, fluorogenic H-Leu-NHMec substrate, 1536-well (AID 1445);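 also: plate controls were DMSO full reaction for no effect and no enzyme background for full effect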
# Conditions: recombinant M1AAP, H-Leu-NHMec fluorogenic kinetic assay; at 30 µM, active compounds read high unless noted
row,SMILES,inhibition
1,CC1(NC(=S)NCCO)CCS(=O)(=O)C1 (stereo not given),6.94%
2,O=[N+]([O-])c1cc(S(=O)(=O)Nc2ccccc2)ccc1NCc1cccnc1,6.72%
3,CCS(=O)(=O)Nc1ccc(-c2nc3cccnc3s2)cc1,11.6%
4,CCCNS(=O)(=O)c1ccc(OCC(=O)NCCC2=CCCCC2)cc1,7.1%
5,Cc1ccc(C(=O)C(OC(=O)c2cnccn2)c2ccccc2)cc1 (stereo not given),1.17%
6,Cc1csc(NC(=O)CSc2nc(C(C)C)nc3c2c(=O)n(C)c(=O)n3C)n1,-1.73%
7,NC(=O)C(=O)N/N=C/c1c(F)c(F)c(F)c(F)c1F,13.6%
8,COC(=O)Nc1ccc(=O)n(Cc2c(Cl)cccc2Cl)c1,4.71%
9,O=C(N/N=C/c1ccc([N+](=O)[O-])o1)c1cc2c(ccc3ccccc32)o1,5.62%
10,COc1ccc(S(=O)(=O)N(C)C)cc1NCC(=O)Nc1ccc(Br)cc1F,7.15%
11,CCN(CC)S(=O)(=O)c1ccc(-c2nnc(SCC(C)=O)o2)cc1,26.5% (active)
12,O=C(COC(=O)CCSc1ccc(Cl)cc1)NCCc1ccccc1,-5.52%
13,CN1CCN(c2ccc(NC(=O)c3ccccc3Br)cc2)CC1,3.56%
14,CC(C)(O)C(=O)N=Nc1c(O)[nH]c2ccccc12,1.86%
15,COc1cccc(C(=O)NN2C(=O)C3C4C=CC(O4)C3C2=O)c1 (stereo not given),6.4%
16,COc1ccc(OC)c(-n2c(SCC(=O)NCc3ccco3)nnc2-c2c[nH]c3ccccc23)c1,24.5% (active)
17,O=C(NN1C(=O)c2cc(Br)ccc2NC1c1cc(Br)cc(Br)c1O)c1ccncc1 (stereo not given),15.9%
18,COc1cc(C(N)=O)cc(Br)c1OC,23.4% (active)
19,O=C(N/N=C/c1ccc(Cl)s1)c1ccccc1[N+](=O)[O-],9.55%
20,CCOC(=O)c1ccc2[nH]c3c(c2c1)CCCC3O (stereo not given),0.31%

row,SMILES,inhibition
1,CCOc1nonc1C(=N)/C(C(C)=O)=C(\C)O,-1.51%
2,Cn1c(CNc2ccccc2O)nc2ccccc21,25% (active)
3,CCOC(=O)Cc1nnc(NC(=O)CSc2nnc3c4ccccc4n(C(C)C)c3n2)s1,10.5%
4,O=C(NCc1ccco1)C1CCN(S(=O)(=O)c2cccc3cccnc23)CC1,0.35%
5,CCN(CCO)c1nc(SC)nc2c1sc1nc(-c3ccco3)c3c(c12)CCC3,20%
6,Cc1nc2c(C)cccn2c1/C(O)=C1\C(=O)C(=O)N(CCN(C)C)C1c1ccccc1 (stereo not given),-2.63%
7,O=C(CN1C(=O)C2C3C=CC(C3)C2C1=O)Nc1ccc(C(=O)O)cc1 (stereo not given),14.6%
8,c1ccc(Oc2cccc(NC3=NCCC3)c2)cc1,29.3% (active)
9,Nc1cc(-c2ccccc2)nn1Cc1ccc(Cl)cc1,25.7% (active)
10,CCOc1ccc(-n2c(C)cc(/C=C3/C(=N)N4C(=NC3=O)SN=C4S(C)(=O)=O)c2C)cc1,21.4%
11,Cc1nc(-c2ccccc2O)n(-c2ccccc2)n1,14.8%
12,O=C(NCc1ccco1)C1CCCN(S(=O)(=O)c2cccc3cccnc23)C1 (stereo not given),9.65%
13,CC(C)c1cc(C(=O)Nc2sc3c(c2C#N)CCC3)no1,20.6%
14,CCOc1cccc(C(=O)NC(=S)Nc2cccnc2)c1,6.93%
15,COc1cccc(/C=N/NC(=O)CN2CC(c3ccccc3)CC2=O)c1O (stereo not given),5.93%
16,CC(=O)c1sc(-c2ccccc2)cc1NS(=O)(=O)c1ccccc1,-0.36%
17,CN(CCc1ccccn1)C(=O)Nc1ccc(C(C)(C)C)cc1,2.28%
18,CCCN(CCC)c1ncnc2c1cnn2-c1ccc(OC)cc1,2.75%
19,Cc1nc(S/C(=C/c2ccc(-c3ccc(Cl)cc3)o2)C(=O)O)n[nH]1,-6.28%
20,Cc1ccc(C2C=C(c3ccccc3)Nc3nc(N4C(=O)CCC4=O)nn32)cc1 (stereo not given),4.75%

row,SMILES,inhibition
1,CC(C)(C)NC(=O)C(c1ccncc1)N(Cc1cccs1)C(=O)c1csnn1 (stereo not given),-14%
2,COc1cc(/C=C2\SC(c3ccc(C)cc3)=NC2=O)cc(OC)c1O,19.7%
3,COc1ccc(-n2c(SCC(=O)Nc3cc(C)on3)nc3c([nH]c4ccccc43)c2=O)cc1,0.91%
4,CN(Cc1nc(-c2ccccn2)no1)S(=O)(=O)c1ccc(Cl)cc1,0.8%
5,O=C(NCc1ccccc1)C(c1ccc(F)cc1)N(Cc1ccc2c(c1)OCO2)C(=O)Cn1nnc(-c2cccs2)n1 (stereo not given),1.31%
6,CCOc1ccccc1NC(=O)CCNC(=O)c1ccc(Cl)cc1,-0.92%
7,Cc1ccccc1NC(=O)CN1C(=O)S/C(=C\c2ccc(-c3cccc(C(=O)O)c3C)o2)C1=O,-2.06%
8,C=CCOc1c2ccc(C(=O)NCc3ccc(OC)cc3)cc2nn1C,15.3%
9,O=C(Nc1ccccc1C(=O)NC(Cc1c[nH]c2ccccc12)C(=O)O)c1ccco1 (stereo not given),7.54%
10,COc1cc(/C=N/NC(=O)c2cccc(NC(=O)c3ccccc3Cl)c2)ccc1O,21.6%
11,COc1ccc(-c2nc(SCC(=O)NCc3ccco3)c(-c3ccccc3)[nH]2)cc1OC,8.46%
12,COc1cc(/C=C/C(=O)O)cc(S(=O)(=O)Nc2ccc3c(c2)OCO3)c1OC,10.2%
13,CCOC(=O)CNS(=O)(=O)c1ccc2c3c(cccc13)C(=O)N2CC,7.58%
14,N#Cc1c(NC(=O)CN2CCOCC2)oc(-c2ccccc2)c1-c1ccccc1,23.5% (active)
15,CCOC(=O)c1c(C)oc2ccc(NS(=O)(=O)c3ccc(C(=O)O)cc3)cc12,10.2%
16,CC(=O)c1sc(-c2ccc(F)cc2)cc1NS(=O)(=O)c1ccc(C)cc1,0.65%
17,CC(=O)Cc1nsc(NC(=O)c2ccco2)n1,0.74%
18,Cc1nc2ccc(Cl)cc2c(-c2ccccc2F)c1CC(=O)O,16.3%
19,CCOC(=O)Cc1cc(=O)n2[nH]c(-c3ccc(Cl)cc3)cc2n1,7.9%
20,CCN1C(=S)SC(=O)C1=C1C=C(C)N(Cc2ccco2)C(C)=C1,12.6%
